Inconclusive results are not listed. Active and inactive are the calls of the source. Unless noted, calls come from the whole dose curve.
Assays:
[1] = Nuclear factor erythroid 2-related factor 2/antioxidant responsive element (Nrf2/ARE) small molecule agonists: luciferase reporter gene qHTS assay in human keratinocytes (AID 1919969); note: nearly all actives have a fitted effect of over 35% in size
[2] = molecular target: Gonadotropin-releasing hormone receptor (Homo sapiens) (UniProt P30968); experiment: Human gonadotropin-releasing hormone receptor (GnRHR) small molecule agonists, calcium flux assay in GnRHR-HEK293 cells (AID 1920063); note: nearly all actives have a fitted effect of over 35% in size
Gonadotropin-releasing hormone receptor (Homo sapiens), sequence (P30968 whole entry, looked up): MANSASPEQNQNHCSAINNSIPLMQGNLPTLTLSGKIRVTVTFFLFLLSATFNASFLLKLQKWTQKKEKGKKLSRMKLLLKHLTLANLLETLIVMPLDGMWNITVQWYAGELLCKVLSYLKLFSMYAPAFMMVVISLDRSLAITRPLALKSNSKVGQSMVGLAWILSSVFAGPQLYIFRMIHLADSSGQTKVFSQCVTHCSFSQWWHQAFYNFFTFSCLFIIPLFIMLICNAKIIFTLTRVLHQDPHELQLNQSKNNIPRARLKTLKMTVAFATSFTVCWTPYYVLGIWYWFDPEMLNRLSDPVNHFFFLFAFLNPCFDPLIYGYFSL
Procedure, shortened: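 HEK293 cells stably expressing human GnRHR were plated 18 h at 37 °C, loaded with calcium dye 1 h at 37 °C, then given compound in agonist mode; fluorescence (Ex/Em 480/540) read kinetically for 3 min at 1 s intervals.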

[3] = molecular target: KiSS-1 receptor (Homo sapiens) (UniProt Q969F8); experiment: Human kisspeptin (KISS1R) small molecule agonists, calcium flux assay in KISS1R-HEK293 cells (AID 1920064; active = well fitted curve in the direction sought with a large enough effect in the repeat runs; an effect the other way counts as inactive or inconclusive)
KiSS-1 receptor (Homo sapiens), sequence (Q969F8 whole entry, looked up): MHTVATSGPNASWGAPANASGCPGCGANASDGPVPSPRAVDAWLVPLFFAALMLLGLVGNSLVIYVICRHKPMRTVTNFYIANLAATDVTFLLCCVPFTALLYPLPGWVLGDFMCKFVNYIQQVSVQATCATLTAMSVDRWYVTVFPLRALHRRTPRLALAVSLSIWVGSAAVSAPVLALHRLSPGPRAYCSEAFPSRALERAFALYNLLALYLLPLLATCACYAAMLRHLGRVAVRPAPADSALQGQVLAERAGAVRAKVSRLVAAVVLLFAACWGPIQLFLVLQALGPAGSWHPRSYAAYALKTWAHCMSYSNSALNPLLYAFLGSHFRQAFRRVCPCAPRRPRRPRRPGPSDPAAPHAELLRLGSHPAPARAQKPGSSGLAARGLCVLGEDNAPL
Procedure, shortened: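 HEK293 cells stably expressing human KISS1R were plated 18 h at 37 °C, loaded with calcium dye for 1 h at 37 °C, then given compound by pin tool. Fluorescence (Ex/Em 480/540) was read kinetically for 3 min.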

[4] = G protein-coupled receptor (GPCR) small molecule agonists, calcium flux assay: HEK293 wild type cell line counter screen (AID 1920065)
Procedure, shortened: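 Cells were plated and cultured 18 h at 37 C/5% CO2, then loaded with calcium dye for 1 h at 37 C. Compounds in DMSO were pin-transferred in agonist mode, and fluorescence (Ex/Em 480/540) was read kinetically for 3 min at 1 s intervals.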

[5] = p53 small molecule agonists, cell-based qHTS assay with human liver microsomes (AID 1963577);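 note: p53 response element beta-lactamase reporter cells with liver microsomes plus NADPH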
Procedure, shortened: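 HLM-supplemented p53RE-bla reporter assay: 16 h compound exposure at 37 C, microsomes and NADPH each 0.5 mg/mL final, read by fluorescence intensity.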

[6] = p53 small molecule agonists, cell-based qHTS assay with rat liver microsomes (AID 1963578)
Procedure, shortened: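 Quantitative HTS of the Tox21 10K library: p53RE-bla cells, rat liver microsomes plus NADPH at 0.5 mg/mL final each, 16 h at 37 C, beta-lactamase fluorescence detection.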

[7] = p53 small molecule agonists, cell-based qHTS assay with human liver microsomes: qHTS cell viability counter screen (AID 1963579); note: nearly all actives have a fitted effect of over 45% in size
Procedure, shortened: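 Viability of p53RE-bla cells is measured as CellTiter-Glo luminescence following a 16 h, 37 C incubation with compound, liver microsomes from human donors and NADPH.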

[8] = p53 small molecule agonists, cell-based qHTS assay with rat liver microsomes: qHTS cell viability counter screen (AID 1963580); note: nearly all actives have a fitted effect of over 45% in size
Procedure, shortened: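 Viability is assessed in parallel with the p53 reporter read: HCT-116 p53RE-bla cells receive compounds plus rat microsomes and NADPH (0.5 mg/mL final apiece), incubate 16 h at 37 C, and then CellTiter-Glo luminescence is recorded.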

[9] = p53 small molecule agonists, cell-based qHTS assay: qHTS cell viability counter screen (AID 1963581); note: nearly all actives have a fitted effect of over 45% in size
Procedure, shortened: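 p53RE-bla HCT-116 cells were exposed to compounds for 16 h at 37 C; after the beta-lactamase FRET read in the same wells, CellTiter-Glo was added and luminescence (intracellular ATP) read after 30 min at room temperature.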

[10] = p53 small molecule agonists, cell-based qHTS assay (AID 1963582; active = well fitted activation curve with a large enough effect in the signal ratio in the repeat runs, not every such curve was filed as active; the % refers to the signal ratio)
Procedure, shortened: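 p53RE-bla beta-lactamase reporter cells rested 5 h at 37 C/5% CO2, then received compounds in DMSO by pin transfer and were incubated 16 h at 37 C. LiveBLAzer B/G FRET substrate was loaded for 2 h at room temperature before fluorescence reading.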

[11] = molecular target: 5-hydroxytryptamine receptor 2A (Homo sapiens) (UniProt P28223); experiment: 5-hydroxytryptamine receptor 2A (HTR2A) small molecule antagonists, cell-based qHTS assay (AID 1963586); note: nearly all actives have a fitted effect of over 45% in size
5-hydroxytryptamine receptor 2A (Homo sapiens), sequence (P28223 whole entry, looked up): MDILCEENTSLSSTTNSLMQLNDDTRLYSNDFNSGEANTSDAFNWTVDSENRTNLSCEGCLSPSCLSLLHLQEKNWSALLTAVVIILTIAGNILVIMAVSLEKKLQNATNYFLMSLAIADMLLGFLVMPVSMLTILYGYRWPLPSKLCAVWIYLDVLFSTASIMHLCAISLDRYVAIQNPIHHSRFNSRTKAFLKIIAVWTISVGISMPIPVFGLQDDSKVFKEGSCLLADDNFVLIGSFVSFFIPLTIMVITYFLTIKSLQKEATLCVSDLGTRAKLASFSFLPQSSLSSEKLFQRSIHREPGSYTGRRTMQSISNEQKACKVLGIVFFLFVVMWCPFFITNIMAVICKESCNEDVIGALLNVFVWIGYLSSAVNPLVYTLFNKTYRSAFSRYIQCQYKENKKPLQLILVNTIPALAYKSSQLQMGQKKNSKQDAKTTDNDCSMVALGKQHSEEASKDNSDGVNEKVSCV
Procedure, shortened: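 Antagonist-mode intracellular calcium assay: DOI (4 nM) added after 5 min compound pre-incubation at room temperature to dye-loaded HTR2A-CHO cells. Fluorescence followed for 3 min, sampled every second.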

[12] = molecular target: 5-hydroxytryptamine receptor 2A (Homo sapiens) (UniProt P28223); experiment: 5-hydroxytryptamine receptor 2A (HTR2A) small molecule agonists, cell-based qHTS assay (AID 1963587); note: nearly all actives have a fitted effect of over 30% in size
Procedure, shortened: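 CHO cells stably expressing human HTR2A, plated 18 h, loaded with calcium dye 1 h at 37 C. Agonist mode: compounds added and intracellular calcium fluorescence recorded kinetically for 2 min at 1 sec intervals.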

[13] = molecular target: Muscarinic acetylcholine receptor M1 (Homo sapiens) (UniProt P11229); experiment: Cholinergic receptor muscarinic 1 (CHRM1) small molecule agonists, cell-based qHTS assay (AID 1963589); note: nearly all actives have a fitted effect of over 35% in size
Muscarinic acetylcholine receptor M1 (Homo sapiens), sequence (P11229 whole entry, looked up): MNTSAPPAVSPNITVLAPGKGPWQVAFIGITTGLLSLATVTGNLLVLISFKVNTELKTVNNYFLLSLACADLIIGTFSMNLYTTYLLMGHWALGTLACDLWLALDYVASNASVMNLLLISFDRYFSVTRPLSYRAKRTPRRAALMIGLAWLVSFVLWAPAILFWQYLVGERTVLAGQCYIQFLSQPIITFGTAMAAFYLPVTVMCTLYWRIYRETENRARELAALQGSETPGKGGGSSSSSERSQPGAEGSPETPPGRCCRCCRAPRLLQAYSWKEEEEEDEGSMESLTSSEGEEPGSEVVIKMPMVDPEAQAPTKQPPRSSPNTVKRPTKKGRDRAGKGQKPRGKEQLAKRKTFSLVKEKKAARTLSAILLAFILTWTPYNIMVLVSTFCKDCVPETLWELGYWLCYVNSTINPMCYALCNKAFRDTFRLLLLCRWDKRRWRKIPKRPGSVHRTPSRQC
Procedure, shortened: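 CHO cells stably expressing human CHRM1, seeded 18 h at 37 C/5% CO2, dye-loaded 1 h at 37 C, then given compound in agonist mode; intracellular calcium fluorescence read kinetically at 1 s intervals. Fifteen concentrations, three independent runs.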

[14] = molecular target: Beta-2 adrenergic receptor (Homo sapiens) (UniProt P07550); experiment: Adrenergic beta2 receptor (ADRB2) small molecule antagonists, cell-based qHTS assay (AID 1963592); note: series mostly up to about 92 µM; nearly all actives have a fitted effect of over 50% in size
Beta-2 adrenergic receptor (Homo sapiens), sequence (P07550 whole entry, looked up): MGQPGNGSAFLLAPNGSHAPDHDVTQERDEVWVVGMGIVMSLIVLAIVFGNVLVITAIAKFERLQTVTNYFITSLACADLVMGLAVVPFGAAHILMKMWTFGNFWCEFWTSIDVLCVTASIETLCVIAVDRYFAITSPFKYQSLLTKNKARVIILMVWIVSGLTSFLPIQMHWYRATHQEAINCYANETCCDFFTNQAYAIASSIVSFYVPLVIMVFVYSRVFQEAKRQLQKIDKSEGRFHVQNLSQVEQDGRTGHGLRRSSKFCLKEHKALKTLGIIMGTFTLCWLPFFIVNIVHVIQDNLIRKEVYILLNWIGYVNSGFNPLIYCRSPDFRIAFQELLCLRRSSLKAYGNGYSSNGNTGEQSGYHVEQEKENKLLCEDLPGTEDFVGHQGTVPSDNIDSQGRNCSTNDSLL
Procedure, shortened: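 Cells (CHO, stable ADRB2 overexpression) incubated 18-20hr at 37C; compounds added from DMSO; agonist mix (1nM isoproterenol, 100uM IBMX, 25uM Ro-20-1724) added; 0.5hr RT; d2-cAMP and anti-cAMP-cryptate added; 1hr RT; 665/615 nm read.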

[15] = molecular target: D(2) dopamine receptor (Homo sapiens) (UniProt P14416); experiment: Dopamine D2 receptor (DRD2) small molecule agonists, cell-based qHTS assay (AID 1963594); note: nearly all actives have a fitted effect of over 35% in size
D(2) dopamine receptor (Homo sapiens), sequence (P14416 whole entry, looked up): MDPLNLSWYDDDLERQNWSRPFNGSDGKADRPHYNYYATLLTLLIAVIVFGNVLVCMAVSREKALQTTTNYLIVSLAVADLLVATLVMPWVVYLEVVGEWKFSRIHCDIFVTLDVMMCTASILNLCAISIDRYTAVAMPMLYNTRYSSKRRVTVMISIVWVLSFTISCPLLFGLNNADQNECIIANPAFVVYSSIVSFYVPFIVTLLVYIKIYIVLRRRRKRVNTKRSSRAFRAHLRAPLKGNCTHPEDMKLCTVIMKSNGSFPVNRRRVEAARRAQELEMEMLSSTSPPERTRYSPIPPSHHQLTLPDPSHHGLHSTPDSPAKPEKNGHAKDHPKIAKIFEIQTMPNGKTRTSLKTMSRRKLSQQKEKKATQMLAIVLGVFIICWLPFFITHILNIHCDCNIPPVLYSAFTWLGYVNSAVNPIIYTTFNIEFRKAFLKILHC
Procedure, shortened: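 HEK293 cells stably expressing human DRD2, pre-treated with PDE inhibitor Ro20-1724 (0.1 mM final) and compound 10 min at room temperature, then stimulated with NKH477 (200nM […]) for 30 min. cAMP read by HTRF (665/620 nm).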

[16] = molecular target: D(2) dopamine receptor (Homo sapiens) (UniProt P14416); experiment: Dopamine D2 receptor (DRD2) small molecule antagonists, cell-based qHTS assay (AID 1963595; active = well fitted inhibition curve with a large enough effect in the signal ratio in the repeat runs, with a control signal flat; the % refers to the signal ratio)
Procedure, shortened: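 Antagonist mode in DRD2-HEK293 cells: after compound addition with 0.1 mM Ro20-1724, cells received quinpirole (12 nM) and NKH477 (200 nM) for 30 min at room temperature; HTRF cAMP read after 1 h detection.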

[17] = cAMP Responsive Elements (CRE) small molecule agonists, cell-based qHTS assay (AID 1963590)
Procedure, shortened: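 CRE-bla HEK 293T cells in DMEM with 10% dialyzed FBS, NEAA, pyruvate and 25 mM HEPES were plated 18 h at 37 C/5% CO2, then exposed to compounds in DMSO for 3 h before LiveBLAzer B/G FRET substrate addition.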

[18] = cAMP Responsive Elements (CRE) small molecule antagonists, cell-based qHTS assay (AID 1963591; active = well fitted inhibition curve with a large enough effect in the signal ratio in the repeat runs, not every such curve was filed as active; the % refers to the signal ratio)
Procedure, shortened: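 CRE-bla HEK293T cells were plated 18 h at 37 °C/5% CO2, pinned with compound in DMSO, then stimulated with NKH477 at 0.25 uM final for 3 h. LiveBLAzer B/G FRET substrate was added and plates incubated 2 h at room temperature.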

[19] = Nuclear factor erythroid 2-related factor 2/antioxidant responsive element (Nrf2/ARE) small molecule agonists: qHTS cell viability counter screen in human keratinocytes (AID 1919968; active = well fitted curve in the direction sought with a large enough effect in the repeat runs; an effect the other way counts as inactive or inconclusive; note: nearly all actives have a fitted effect of over 55% in size)
Procedure, shortened: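 KeratinoSens cells (HaCaT keratinocytes stably carrying an ARE-luciferase reporter) were seeded at 1,500 cells/well and rested 5 h at 37 C/5% CO2. They were then exposed to compounds in DMSO for 23 h. Viability was read by CellTiter-Fluor fluorescence after 1 h.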

[20] = molecular target: Muscarinic acetylcholine receptor M1 (Homo sapiens) (UniProt P11229); experiment: Cholinergic receptor muscarinic 1 (CHRM1) small molecule antagonists, cell-based qHTS assay (AID 1963588); note: nearly all actives have a fitted effect of over 40% in size
Procedure, shortened: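 CHRM1-CHO calcium-flux assay, antagonist mode. Cells were seeded 18 h, dye-loaded 1 h at 37 C and given compound for 5 min at RT, then acetylcholine was added at 50nM. FDSS fluorescence was read 3 min; 15 concentrations, three runs.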

Measured: Potency

CC(Cl)C(C)Cl (stereo not given)
not listed: [17] | [18] | [19] | [20]
inactive: all other assays above

CCCN(CCCl)c1c([N+](=O)[O-])cc(C(F)(F)F)cc1[N+](=O)[O-]
not listed: [14] | [19] | [20]
inactive: all other assays above

CCCSP(=O)(OCC)SCCC
inactive: [19] | [4] | [7] | [8] | [11] | [12] | [20] | [13] | [14] | [15] | [16]

CN1C(=O)[C@@H](NC(=O)c2cc3ccccc3[nH]2)N=C(c2ccccc2)c2ccccc21
not listed: [8] | [10] | [19]
inactive: all other assays above

CCC(C)(c1ccc(O)cc1)c1ccc(O)cc1
not listed: [10] | [14] | [19]
inactive: all other assays above

CCCCCCCCCC(=O)O[C@H]1CC[C@H]2[C@@H]3CCC4=CC(=O)CC[C@@H]4[C@H]3CC[C@]12C
not listed: [9] | [10] | [19]
inactive: all other assays above
